Several values for one entry are separate records, joined by “and”; a condition that tells them apart may be missing. Identical values can stand only once. Among all 5,500 compounds or so, about 2,000 (36%) were called active. Roughly 18% stayed inconclusive and do not appear here. Rule as the data show it: active = normalized growth mostly below about 0.91 (no sharp cut-off); inconclusive = no clear call, values can overlap the other calls; inactive = mostly above about 0.92. The list shows a part of the results.
Assay: chemical genetic growth profiling, strain panel (AID 1159580);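 also: tested at 20 µM; growth read once vehicle control cultures reached saturation at 30 °C; 1 = growth at the plate median or of vehicle wells; lower values mean less growth of the strain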
Details: S. cerevisiae deletion strains, growth OD

Measured: normalized growth

Oc1c(Br)cc(Br)c2cccnc12
active: locus YAL013W, strain DEP1, active compounds read low 0.0586 | locus YAL021C, strain ccr4, active compounds read low 0.0663 | locus YAL026C, strain drs2, active compounds read low 0.0631 | locus YAL030W, strain snc1, active compounds read low 0.055 | locus YBL061C, strain skt5, active compounds read low 0.0586 | locus YBR009C, strain hhf1, active compounds read low 0.0623 | locus YBR021W, strain FUR4, active compounds read low 0.0949 | locus YBR023C, strain chs3, active compounds read low 0.0634 | locus YBR171W, strain sec66, active compounds read low 0.0756 | locus YBR229C, strain ROT2, active compounds read low 0.0506 | locus YBR231C, strain swc5, active compounds read low 0.0629 | locus YBR279W, strain paf1, active compounds read low 0.0612 | locus YCL011C, strain gbp2, active compounds read low 0.0575 | locus YCL016C, strain dcc1, active compounds read low 0.0701 | locus YCL029C, strain bik1, active compounds read low 0.07 | locus YCL061C, strain MRC1, active compounds read low 0.0647 | locus YCL069W, strain vba3, active compounds read low 0.0645 | locus YCR088W, strain abp1, active compounds read low 0.0595 | locus YDL005C, strain med2, active compounds read low 0.0726 | locus YDL035C, strain GPR1, active compounds read low 0.0512 | locus YDL040C, strain nat1, active compounds read low 0.0563 | locus YDL074C, strain BRE1, active compounds read low 0.0885 | locus YDL101C, strain DUN1, active compounds read low 0.0585 | locus YDL134C, strain PPH21, active compounds read low 0.0526 | locus YDL185W, strain tfp1, active compounds read low 0.0677 | locus YDL192W, strain arf1, active compounds read low 0.0671 | locus YDR001C, strain nth1, active compounds read low 0.0572 | locus YDR069C, strain doa4, active compounds read low 0.0693 | locus YDR101C, strain arx1, active compounds read low 0.0674 | locus YDR137W, strain rgp1, active compounds read low 0.107 | locus YDR150W, strain NUM1, active compounds read low 0.0621 | locus YDR159W, strain sac3, active compounds read low 0.0892 | locus YDR162C, strain NBP2, active compounds read low 0.0492 | locus YDR195W, strain ref2 0.126 | locus YDR297W, strain sur2, active compounds read low 0.0575 | locus YDR318W, strain mcm21, active compounds read low 0.071 | locus YDR334W, strain swr1, active compounds read low 0.0608 | locus YDR335W, strain msn5, active compounds read low 0.0583 | locus YDR388W, active compounds read low 0.0637 | locus YDR392W, strain spt3, active compounds read low 0.0808 | locus YDR502C, strain sam2, active compounds read low 0.0753 | locus YEL003W, strain gim4, active compounds read low 0.0546 | locus YEL037C, strain rad23, active compounds read low 0.0573 | locus YEL061C, strain CIN8 (second series), active compounds read low 0.145 | locus YEL061C, strain CIN8, active compounds read low 0.05 | locus YER015W, strain faa2, active compounds read low 0.0595 | locus YER016W, strain bim1, active compounds read low 0.0608 | locus YER110C, active compounds read low 0.0879 | locus YER111C, strain swi4, active compounds read low 0.0694 | locus YER155C, strain BEM2 (second series), active compounds read low 0.0894 | locus YER155C, strain BEM2, active compounds read low 0.0691 | locus YER167W, strain BCK2, active compounds read low 0.0561 | locus YFR010W, strain ubp6, active compounds read low 0.0731 | locus YGL078C, strain dbp3, active compounds read low 0.0674 | locus YGL086W, strain mad1, active compounds read low 0.0628 | locus YGL167C, strain pmr1, active compounds read low 0.079 | locus YGL173C, strain kem1, active compounds read low 0.0675 | locus YGL227W, strain vid30, active compounds read low 0.0683 | locus YGL240W, strain doc1, active compounds read low 0.0807 | locus YGL248W, strain PDE1, active compounds read low 0.0474 | locus YGL253W, strain hxk2, active compounds read low 0.0544 | locus YGR078C, strain PAC10, active compounds read low 0.0525 | locus YGR135W, strain pre9, active compounds read low 0.0723 | locus YGR229C, strain SMI1, active compounds read low 0.0593 | locus YGR252W, strain gcn5, active compounds read low 0.146 | locus YHR013C, strain ard1, active compounds read low 0.115 | locus YHR027C, strain rpn1, active compounds read low 0.0627 | locus YHR030C, strain SLT2, active compounds read low 0.0528 and 0.107 | locus YHR079C, strain IRE1 (second series), active compounds read low 0.0637 | locus YHR079C, strain IRE1, active compounds read low 0.113 | locus YHR094C, strain hxt1, active compounds read low 0.0678 | locus YHR129C, strain ARP1, active compounds read low 0.059 | locus YHR142W, strain chs7, active compounds read low 0.0809 | locus YHR200W, strain rpn10, active compounds read low 0.0663 | locus YIL066C, strain RNR3, active compounds read low 0.051 | locus YIL073C, strain SPO22, active compounds read low 0.15 | locus YIL125W, strain kgd1, active compounds read low 0.0707 | locus YIR030C, strain dcg1, active compounds read low 0.0676 | locus YJL092W, strain hpr5, active compounds read low 0.0584 | locus YJL095W, strain BCK1 (second series), active compounds read low 0.0568 | locus YJL095W, strain BCK1, active compounds read low 0.0606 and 0.106 | locus YJL115W, strain asf1, active compounds read low 0.072 | locus YJL129C, strain trk1, active compounds read low 0.0904 | locus YJL134W, strain LCB3, active compounds read low 0.0513 | locus YJL154C, strain vps35, active compounds read low 0.0576 | locus YJL164C, strain tpk1, active compounds read low 0.0622 | locus YJL166W, strain qcr8, active compounds read low 0.0631 | locus YJL168C, strain set2, active compounds read low 0.0664 | locus YJL187C, strain SWE1 (second series), active compounds read low 0.0507 | locus YJR043C, strain POL32, active compounds read low 0.0636 | locus YJR066W, strain TOR1, active compounds read low -4.7e-05
